# Assay results: PubChem BioAssay (NCATS)
# Records with an inconclusive call do not appear. Unmarked numbers belong to inactive results. Calls of active or inactive are those of the source. Calls come from the whole dose curve.
# Target: Nucleoprotein (Lymphocytic choriomeningitis virus (strain Armstrong)) (UniProt P09992)
# Test: qHTS for Inhibitors of the Functional Ribonucleoprotein Complex (vRNP) of Lymphocytic Choriomeningitis Arenaviruses (LCMV): LCMV Primary Screen - GLuc reporter signal (AID 1347086); note: nearly all actives have a fitted effect of over 70% in size
# Settings: LCMV minigenome vRNP cell assay, Gaussia luciferase reporter; series mostly up to 57.5 µM; activity change, negative = inhibition: at the top concentration
# % is set by controls: 0 for no effect and ±100 for the full control effect.
# Sequence of Nucleoprotein (Lymphocytic choriomeningitis virus (strain Armstrong)) (P09992 whole entry, looked up): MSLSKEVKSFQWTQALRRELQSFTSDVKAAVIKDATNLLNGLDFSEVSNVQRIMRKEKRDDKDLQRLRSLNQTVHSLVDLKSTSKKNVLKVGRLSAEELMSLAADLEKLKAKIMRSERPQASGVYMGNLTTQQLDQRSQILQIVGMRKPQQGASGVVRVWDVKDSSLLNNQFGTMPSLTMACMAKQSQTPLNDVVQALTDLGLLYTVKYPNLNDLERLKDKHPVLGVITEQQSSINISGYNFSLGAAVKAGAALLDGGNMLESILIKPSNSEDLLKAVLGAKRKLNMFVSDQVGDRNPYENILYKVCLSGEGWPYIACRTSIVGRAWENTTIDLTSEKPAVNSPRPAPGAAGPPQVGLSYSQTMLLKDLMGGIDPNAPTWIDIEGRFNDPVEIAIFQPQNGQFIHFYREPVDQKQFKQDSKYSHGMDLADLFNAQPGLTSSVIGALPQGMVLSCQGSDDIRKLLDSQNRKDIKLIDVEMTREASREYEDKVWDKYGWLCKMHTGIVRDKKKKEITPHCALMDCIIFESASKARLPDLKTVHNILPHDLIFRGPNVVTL
Compound,Potency,"activity change, negative = inhibition"
CCC1=C(C)CN(C(=O)NCCc2ccc(S(=O)(=O)NC(=O)NC3CCC(C)CC3)cc2)C1=O (centres undefined),inactive,
CCCCCN(C)CCC(O)(P(=O)(O)O)P(=O)(O)O,,17.3%
O=S(=O)(O)c1ccc2nc(-c3ccccc3)[nH]c2c1,,41%
CCCCCN(CCCOC)C(=O)C(CCC(=O)O)NC(=O)c1ccc(Cl)c(Cl)c1 (centres undefined),,-26.8%
FC1(F)C(F)(F)C(F)(F)C2(F)C(F)(F)C(F)(F)C(F)(F)C(F)(F)C2(F)C1(F)F (centres undefined),,13.6%
Cc1cc(OI)c(C(C)C)cc1-c1cc(C(C)C)c(OI)cc1C,,1.41%
CN1CCN(C(=O)C2CCCCC2)CC1,,0.736%
CN(C)C(=O)Oc1ccc[n+](C)c1,inactive,
CC(CN(C)C)C(C)(O)Cc1ccc(Cl)cc1 (centres undefined),,-4.16%
CCCN1CCCC[C@H]1C(=O)Nc1c(C)cccc1C,,15.9%
CO/N=C(/C(=O)N[C@@H]1C(=O)N2C(C(=O)[O-])=C(C[n+]3ccn4ncccc43)CS[C@H]12)c1nsc(N)n1,,-11.9%
COc1c2occc2cc2ccc(=O)oc12,,13.9%
CC(=O)Oc1ccc(C)cc1,inactive,
CCn1cc(C(=O)O)c(=O)c2cnc(N3CCCC3)nc21,,14.6% [at 11.5 µM]
Cc1ncc(CO)c(CN)c1O,,26.1%
CN=C(NC#N)NCCSCc1nc[nH]c1C,inactive,
CC(C(=O)O)c1cccc(Oc2ccccc2)c1 (centres undefined),,-0.573%
c1ccc2c(CC3=NCCN3)cccc2c1,,-0.595%
CC1CC(OC(=O)c2ccccc2O)CC(C)(C)C1 (centres undefined),,16.1%
C[N+](C)(CCOc1ccccc1)Cc1cccs1,,-11.4%

Compound,Potency,"activity change, negative = inhibition"
CCOc1ccccc1OCC1CNCCO1 (centres undefined),,-0.539%
CO[C@@]1(NC(=O)C(C(=O)O)c2ccc(O)cc2)C(=O)N2C(C(=O)O)=C(CSc3nnnn3C)CO[C@@H]21 (some centres undefined),,-10.4%
CCCCOCCOC(=O)c1cccnc1,,13.2%
C#C[C@]1(O)CC[C@H]2[C@@H]3CCC4=CC(=O)CC[C@@H]4[C@H]3CC[C@@]21CC,,5.7%
O=C(O)c1ccc[n+]([O-])c1,,0.746%
O=[N+]([O-])c1ccc(/C=N\O)o1,,1.64%
CS(=O)(=O)c1ccc([C@@H](O)[C@@H](CF)NC(=O)C(Cl)Cl)cc1,,-21.1%
CC(C)(Oc1ccc(C2CC2(Cl)Cl)cc1)C(=O)O (centres undefined),inactive,
Cc1cc(-n2nc3ccc(Cl)cc3n2)c(O)c(C(C)(C)C)c1,,0.239%
CC(=O)c1cc2ccccc2s1,,12.4%
Nc1nc(N)nc(-c2cc(Cl)ccc2Cl)n1,inactive,
CCOc1ncc(F)c(=O)[nH]1,,-12.3%
Cc1ccccc1C(=O)Nc1ccc(C(=O)N2CCCC(N(C)C)c3ccccc32)cc1 (centres undefined),,-38.5%
NS(=O)(=O)c1ccc(NC(=O)CCC(=O)O)cc1,,15.8%
O=C(O)Cn1cnnn1,,1.33%
CCCCCCCCCCCC(=O)[O][Sn]([CH2]CCC)([CH2]CCC)[O]C(=O)CCCCCCCCCCC,,23.1%
C/C(=N\O)c1ccc(OCC(=O)N2CCCCC2)cc1,,1.11%
NC(=O)c1cc[n+](CC2=C(C(=O)[O-])N3C(=O)[C@@H](NC(=O)Cc4cccs4)[C@H]3SC2)cc1,,14.9%
CCC1(C)CC(=O)NC1=O (centres undefined),inactive,
